From the OligoGym collection come the findings set out here.
Note: reference of the scale not given here.

The first assay addresses GOLGA1. In words: pooled miR-30 sensor sort-seq; sequence = guide strand. Conditions: shRNA.
Take TTGAGTTTCAGCAGTGACCTTT: the sensor-assay potency score (higher = more potent) amounted to 0.403.
TATCACATGATCTCTCTGCTCT: the sensor-assay potency score (higher = more potent) was 0.568.
TGATCTTACTTTCTGCACCTGT displayed a sensor-assay potency score (higher = more potent) of -0.0709.

In another assay the target is GORASP1. The assay is described as above. The settings on record: shRNA.
TTATCCTCCAACTTATGGGGGA had a sensor-assay potency score (higher = more potent) of -0.359.
Still for that read-out and setting: under TTCCACATCCAGCACATGCCAC stands -1.05; under TCCATGTAGTCACTCTGCCTGG, -1.3; under TTATACACCATCAGCTTCAAGG, -1.
The same measure, in the same setting: to TACACCATCAGCTTCAAGGGCT belongs 0.394; to TTCAGTAGTGCCTTCAGGGTGT, 0.45; to TGAAGATGGTTCCACATCCAGC, -1.37.
Still for that read-out and setting: to TAACTCGCTGCACTGGAGGTGG belongs -0.397; to TGACTTGGAGTTATACACCATC, -1.14.
With AATATTAGCATTGATACCCATT, the sensor-assay potency score (higher = more potent) was -1.46.

Another assay addresses GP1BA. The description is as above. Conditions: shRNA.
As to TAGAGGATCTCACAGTTGCATA, the sensor-assay potency score (higher = more potent) was -1.69.
Regarding TATACAGCGAGTTCTCTTGGAG, the sensor-assay potency score (higher = more potent) is -0.385.
Same read-out and setting: to AACTTGACCACAGTCCTTGTGG belongs 0.0455; to ATTTTCAGCATTGTCCTGCAGC, -0.496; to TTTGGCTGTCTAGAGAAGCAGT, -0.816.
On the same count and under the same terms, under TTGGGGTCCATCTAGGTGGGAA stands -0.196; under TTTGGTATTGTATACAGCGAGT, -0.992; under TTTCAGGTAGAGCTCTTGGAGT, -0.846.
On the same count and under the same terms, under TTCAGCATTGTCCTGCAGCCAG stands -0.558; under TAGACGGGAAACTTGTCTGAAT, -0.507; under TTGACCACAGTCCTTGTGGCAC, -0.461.
On to TAGTGGATTCTTGTGTTGGATG, for which the sensor-assay potency score (higher = more potent) is -1.15.

A further assay addresses GP6. The description is as above. Conditions: shRNA.
Turning to ATTATTAGGATCACAGCCCCGA, the sensor-assay potency score (higher = more potent) was -0.0711.
Sequence TTGTTTTCTAATGTGAAGGGAA showed a sensor-assay potency score (higher = more potent) of -0.126.
Same read-out and setting: to TTGCACAGGCTGATCTTGTTTT belongs -0.638; to TAGCATCGGTAGGTTCCGCTGT, -0.0169; to TAGCCCTGTACCATCTCTCGGG, -0.328.
The same measure, in the same setting: under TTCGTTTGTGAATGAGACGGTC stands 0.0865; under TTTTGAGACAAAGTCAGGCTTC, 0.424.
In turn, TTTGTTGGTAGAGATGAGGTTT registered a sensor-assay potency score (higher = more potent) of -0.205.
Consider TATTTTTTGAGACAAAGTCAGG, for which the sensor-assay potency score (higher = more potent) is -1.21.
Still for that read-out and setting: under TTTTACACTAAGGAAAATGAAT stands -1.19.

In a further assay the target is GPAA1. The assay is described as above. The settings on record: shRNA.
For the sequence TAGCGCTGCCAGGAAGAGCTGC, the sensor-assay potency score (higher = more potent) is -1.02.
On the same count and under the same terms, under TTCTGTTACCAGGAAGACGATA stands -1.01.
Same read-out and setting: to TTCAGTGCCATCCAGCCCCTGT belongs -0.292; to TTGAGCTTGCGGAACATGCCCT, -0.132; to TTGAGGCGCAGCACTAGGCGGG, -0.543.
